Screen size: about 320,000 compounds; about 2,100 (0.66%) were called active. Not shown: some 53% with an inconclusive outcome. Calls come from the whole dose curve; as a rule, active = well fitted inhibition curve with a large enough effect in the signal ratio, with a control signal flat (not every such curve was filed as active); inconclusive = small, poorly fitted or top-dose-only effect, or effect the other way, or a change in a side signal; inactive = flat fitted curve, though single readings scatter; the % refers to the signal ratio. Only a selection was taken, and actives are over-represented in it overall.
Potency is the fitted concentration of half-maximal effect.

This test can be described thus: qHTS Assay for Lipid Storage Modulators in Drosophila S3 Cells.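 For cell number change: cells counted by Cell Tracker Red CMTPX staining in the red channel.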 For lipid storage change, negative = inhibition: % is set by controls: 0 for no effect and ±100 for the full control effect. Particulars: BODIPY lipid droplet fluorescence, 18-24 h, cells fed with added oleic acid; cell number change: measured here: cell count max response; series mostly up to 46.1 µM. The text has this: NIH Molecular Libraries Probe Production Centers Network [MLPCN] NIH Chemical Genomics Center [NCGC] MLPCN Grant: 1 R03 MH085686-01 Assay Submitter (PI): Beller, Mathias; Max-Planck-Institut fur Biophysikalische Chemie NCGC Assay Overview: Storing lipids as a reservoir for energy or the anabolism of elementary metabolites is a common feature of probably all cells and is conserved from bacteria to humans. The universal cellular lipid storage organelle is the so-called lipid storage droplet (LD). Although ubiquitous, LDs share a simple structure composed of a hydrophobic core that harbors the storage lipids, which is shielded by a droplet-specific phospholipid monolayer to which proteins are attached. The current model of LD biogenesis involves an incorporation of the lipid core into the membrane leaflets of the endoplasmic reticulum (ER) followed by a subsequent budding-like maturation of a LD, which ultimately pinches off. Once released, LD volume can increase by localized lipogenesis or fusion of existing droplet. Storage lipids are re-mobilized enzymatically by lipase activity. Lipase regulation in the adipocyte is heavily studied and involves multiple components including catecholamine signaling, the LD-associated proteins Perilipin and comparative gene identification (CGI-58) and at least two lipases named hormone sensitive lipase (HSL) and adipocyte triglyceride lipase (ATGL). LD regulation outside of the adipocyte is poorly understood and only few components are known. However, there is an urgent need to learn more about ectopic fat depots as mislocalized storage of lipids, for example in the liver or muscle, is an eminent health problem associated with insulin resistance or the metabolic syndrome. We developed a laser-scanning cytometer assay to enable 1,536-well screening and combined the results of the small molecules screen with an RNAi database based on lipid storage.
Triacsin C (Sigma-Aldrich T-4540), an inhibitor of long-chain fatty acyl CoA synthetase that blocks synthesis of triglycerides, was used as a positive control for lipid under-storage. A total of 23 nL of compound solution of different concentrations were transferred to the assay plates using a Kalypsys pin tool equipped with a 1,536-pin array containing 10-nL slotted pins (FP1S10, 0.457-mm diameter, 50.8 mm long; V&P Scientific). One microliter of oleic acid (400 uM) was added, and the plate was lidded with stainless steel rubber gasket lined lids containing pinholes. […] Fluorescence was detected by excitation of the fluorophores with a 488-nm laser on an Acumen Explorer (TTP Lab Tech). The total intensity in channel 2 (500-530 nm) reflected lipid droplet accumulation. Cells were detected using channel 3 (575-640 nm) with 5-um width and 100-um depth filters. The ratio of the number of objects in PMT channel 2 over the number of objects in PMT channel 3 was also calculated. Percent activity was computed relative to an internal control (100% inhibited lipid droplet deposition due to the presence of 20 uM Triacsin C), which was added to 32 wells/plate.
On to `O=C(Nc1cccc(C(F)(F)F)c1)c1cccnc1N1CCN(CCO)CC1`, for which the Potency entry is “inactive”.

For the molecule `C#CCN(C(=O)c1ccc(OC)c(OC2CCN(C(C)C)CC2)c1)C1CCCCC1`, the Potency entry was “inactive” and the cell number change stood at 13.3%.

As to `COc1ccc(S(=O)(=O)N2CCOCC2)cc1NC(=O)CSc1nnc2c(n1)[nH]c1ccccc12`, the Potency result is “inactive” and the cell number change was -0.0197%.

With `CC12CCC(c3c(C(=O)O)nn(-c4ccc(F)cc4)c31)C2(C)C` (stereo unspecified), the Potency was 16.4 µM (active) and the cell number change was -9.61%.

In the case of `COc1cc(C(=O)NCC(=O)NC(C)CCc2ccccc2)cc(OC)c1OC` (stereo unspecified), the Potency result was “inactive” and the cell number change was -6.74%.

For `COc1ccc(CCNC(=O)Cn2cccc2C(=O)c2ccccc2C)cc1OC`, the Potency is 20.6 µM (active) and the cell number change was -20.4%.

Turning to `Cc1ccc(C(=O)Nc2cc3c(cc2N2CCCCC2)n(C)c(=O)n3C)cc1`, the Potency entry is “inactive” and the cell number change was -8.73%.

For `C=CCOc1cccc(C2C(C(=O)c3ccco3)=C(O)C(=O)N2Cc2cccnc2)c1` (stereo unspecified), the Potency result is “inactive” and the cell number change turned out to be 4.96%.

Consider `CN(CCCN1CCOCC1)C(=O)c1cc(COc2c(F)cccc2F)on1`, for which the Potency result was “inactive”.

For the molecule `Cc1sc(-n2cccc2)c(C(=O)O)c1C`, the Potency was 1.84 µM (active) and the cell number change amounted to -19.7%.

As for `CCCNC(=O)Cn1c(=O)/c(=C\c2ccc(-c3cccc([N+](=O)[O-])c3)o2)s/c1=C\C(=O)C(C)(C)C`, the Potency result is “inactive” and the cell number change was 0.916%.

For `Cc1ccc(-n2c3c(c(=O)[nH]c2=O)C(C(F)(F)F)(C(F)(F)F)NC(=O)N3)cc1`, the Potency result was “inactive” and the cell number change turned out to be 7.3%.

`COc1ccc(NC(=O)CCS(=O)(=O)c2ccc(Cl)cc2)cc1`: the Potency result is “inactive”.

Consider `Cc1ccc(S(=O)(=O)N2CCOCC2)cc1NC(=O)COC(=O)c1cnc(Cl)c(Cl)c1`, for which the Potency entry was “inactive” and the cell number change was 24.4%.

With `Cc1cc(=O)oc2cc(OCC(=O)OCC(=O)Nc3ccc(C(N)=O)cc3)ccc12`, the Potency entry was “inactive” and the cell number change is 4.9%.

Turning to `Cc1nc(SCC(=O)c2ccc(Cl)cc2)c([N+](=O)[O-])[nH]1`, the Potency entry was “inactive” and the cell number change was -28.5%.

For the molecule `C/C(=N\NC(=O)Cc1cccn1C)c1ccc([N+](=O)[O-])cc1`, the Potency result is “inactive” and the cell number change is 2.69%.

`COc1ccc(Nc2nnc(-c3ccc(O)cc3)c3ccccc23)cc1`: the Potency result is “inactive”.

Consider `COc1ccc(CC(=O)Nc2ccc(-c3noc(-c4ccc(Cl)cc4)n3)cc2)cc1`, for which the Potency result was “inactive” and the cell number change amounted to -6.7%.

As for `CN(C)CCNC(=O)c1sc2nc(-c3ccccc3)cc(C(F)(F)F)c2c1N`, the Potency result was “inactive” and the cell number change was -18.7%.

Consider `Cc1ccc(NC(=O)Cn2nc(-c3ccccc3)nc2-c2ccccc2)c(C)c1`, for which the Potency result is “inactive” and the cell number change is -8.2%.

With `COc1ccc(CC(=O)Nc2ccc(C(=O)Nc3ccccc3C(=O)O)cc2)cc1OC`, the Potency result was “inactive” and the cell number change is 17.1%.

On to `Cc1cccc(NC(=O)NC(C)C(c2ccccc2)N2CCN(C)CC2)c1` (stereo unspecified), for which the Potency entry was “inactive” and the cell number change was -13.4%.

On to `CC(C)(C)c1ccc(C(=O)N/N=C2\C3CN4CCN(C3)CC2(c2ccccc2)C4)cc1`, for which the Potency entry is “inactive” and the cell number change is 8.22%.

As for `S=C(NCc1ccccc1)NCc1cccc(Cl)c1`, the Potency entry was “inactive” and the cell number change is 7.23%.

As for `COCCNC(=O)CCCn1c(=O)c2cc(OC)c(OC)cc2n(CC(=O)c2ccc(Cl)cc2)c1=O`, the Potency entry is “inactive” and the cell number change was found to be -4.78%.

Regarding `COc1ccc(/C(C)=C2\SC(=S)N(CCC(=O)O)C2=O)cc1`, the Potency was 16.4 µM (active) and the cell number change is 7.05%.

For `Cc1cc([N+](=O)[O-])nn1CCC(=O)Nc1nccs1`, the Potency entry is “inactive” and the cell number change is 0.24%.

For `CCOC(=O)C1CCCN(C2CC(=O)N(c3ccc(C(C)C)cc3)C2=O)C1` (stereo unspecified), the Potency entry was “inactive” and the cell number change amounted to 15.9%.

On to `CC1(C)CC2CC(C)(CN2C(=O)c2cc(-c3ccc(O)cc3)on2)C1` (stereo unspecified), for which the Potency was 0.92 µM (active) and the cell number change turned out to be 16.1%.

Take `Cn1ccsc1=NC(=O)c1cccc(OC(F)F)c1`: the Potency result was “inactive” and the cell number change is -7.04%.

As for `O=C(CN1CCN(S(=O)(=O)c2ccccc2)CC1)NCCc1ccccc1`, the Potency result was “inactive” and the cell number change is 12.2%.

Consider `CCN1C(=O)[C@H]2[C@@H](c3ccc(-c4ccc(OC)cc4)cc3)N[C@@](CC(C)C)(C(=O)OC)[C@H]2C1=O`, for which the Potency result is “inactive” and the cell number change stood at 12.8%.

For `O=C(COC(=O)CCOc1ccccc1)NCCC1=CCCCC1`, the Potency result is “inactive” and the cell number change worked out at 10.9%.

As for `CCC(C)c1ccc(OCCN2CCCC2)cc1` (stereo unspecified), the Potency is 23.1 µM (active) and the cell number change was 7.66%.

For `CCC(=O)Nc1ccc(NC(=O)CSc2nc3cc4c(cc3cc2C)CCC4)cc1`, the Potency entry was “inactive” and the cell number change was found to be 0.207%.

On to `CCN(CC(=O)Nc1ccc(NC(C)=O)cc1)C(=O)CSc1ncnc2sc(C)c(C)c12`, for which the Potency result was “inactive”.

`Cc1cc(C)c(C#N)c(Nc2ccc(F)cc2)n1`: the Potency result is “inactive” and the cell number change is -10.5%.

`O=C(Nc1nc2ccccc2[nH]1)c1ccc(OC(F)F)cc1`: the Potency entry was “inactive” and the cell number change was -15.1%.

For `COc1ccc2c(c1)c(CC(=O)OC(C)C(=O)N(C)C)c(C)n2C(=O)c1ccc(Cl)cc1` (stereo unspecified), the Potency is 1.46 µM (active) and the cell number change is -15.8%.

On to `CS(=O)(=O)c1ncc(Cl)c(C(=O)Nc2ccc(OC(F)F)cc2)n1`, for which the Potency was 18.4 µM (active) and the cell number change was -13.9%.

Turning to `CCOc1ccccc1Oc1nc(-c2ccccc2O)nc2ccccc12`, the Potency entry was “inactive” and the cell number change is 16.3%.

In the case of `Cc1ccsc1C(=O)Nc1ccc(C(=O)O)cc1`, the Potency result was “inactive”.

As to `Cc1ccc(S(=O)(=O)N2CCC(C(=O)NNS(=O)(=O)c3ccc(Cl)cc3)CC2)cc1`, the Potency entry was “inactive” and the cell number change was 4.8%.

As to `CSCCC(NS(=O)(=O)c1ccccc1F)C(=O)NNC(=O)c1csc(N2CCOCC2)n1` (stereo unspecified), the cell number change amounted to -7.74% and the lipid storage change, negative = inhibition is 27.4% [at 0.0737 µM] (inactive).

Take `COc1ccc(-c2noc(CSc3nc4ccccc4c(=O)n3-c3ccc(C)cc3)n2)cc1`: the Potency result was “inactive” and the cell number change was 13.3%.

On to `COc1ccc(OCC(NS(=O)(=O)c2ccc(-n3cnnn3)cc2)C(C)C)cc1` (stereo unspecified), for which the Potency was 0.13 µM (active).

`O=C(O)CCCC(=O)N1CCOCCOCCOCCOCC1`: the Potency entry was “inactive” and the cell number change came out at 22.2%.

As to `CC(C)(C)Cc1nnc(NS(=O)(=O)c2ccc(F)cc2)s1`, the Potency is 0.0517 µM (active) and the cell number change worked out at -2.36%.

The values are drawn from PubChem BioAssay AID2685 (National Center for Advancing Translational Sciences (NCATS), 2010).
